Source: PubChem BioAssay
Only a selection was taken, and hits are over-represented in it overall.
ALOX12 inh – ALOX12 (human) lipoxygenase inhibition. P18054. purified 12hLO, xylenol orange hydroperoxide absorbance. Potency, µM (doses to about 108 µM), for inactives: at the highest dose activity change, negative = inhibition, actives largely listed as inhibitors. actives 1.1% (n = 580,000). AID 1671190; further: potency means the concentration at half of the fitted maximal effect
Target sequence (P18054 whole entry, looked up): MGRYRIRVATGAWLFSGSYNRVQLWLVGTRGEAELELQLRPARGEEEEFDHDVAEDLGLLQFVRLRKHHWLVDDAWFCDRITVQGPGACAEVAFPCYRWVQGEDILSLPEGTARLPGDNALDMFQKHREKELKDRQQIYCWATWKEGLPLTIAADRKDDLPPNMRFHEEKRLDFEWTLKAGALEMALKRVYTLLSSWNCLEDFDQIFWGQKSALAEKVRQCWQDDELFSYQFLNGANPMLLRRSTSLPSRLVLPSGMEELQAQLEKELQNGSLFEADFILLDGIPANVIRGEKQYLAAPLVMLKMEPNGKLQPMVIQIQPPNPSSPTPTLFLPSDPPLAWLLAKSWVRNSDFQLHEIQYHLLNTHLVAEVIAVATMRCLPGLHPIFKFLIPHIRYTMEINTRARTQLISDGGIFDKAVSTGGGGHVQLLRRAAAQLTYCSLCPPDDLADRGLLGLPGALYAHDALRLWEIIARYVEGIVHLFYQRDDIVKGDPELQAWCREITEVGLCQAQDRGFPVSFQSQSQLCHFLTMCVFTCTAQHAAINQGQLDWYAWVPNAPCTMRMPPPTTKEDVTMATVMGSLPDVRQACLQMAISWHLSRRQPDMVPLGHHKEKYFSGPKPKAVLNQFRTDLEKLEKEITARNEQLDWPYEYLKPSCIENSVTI
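Purified human 12hLO at 150 nM in 25 mM Hepes, 0.01% Triton X-100, pH 7.0, preincubated 15 min at room temperature with compound. Reaction started with 40 uM arachidonic acid, 30 min at room temperature. Hydroperoxide measured by Fe-xylenol orange, 573/405 nm absorbance ratio.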
HT1080-NT tox – kills 2HG-producing HT-1080-NT fibrosarcoma cells | AID 686970 | HT-1080-NT fibrosarcoma viability, CellTiter-Glo ATP luminescence, 48 h | Potency, µM (series often up to 46.1 µM), without a hit: top-dose activity, negative = less viability, actives largely listed as cytotoxic | actives 1.6% (n = 360,000);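 further: NT is the 2HG producing partner of a matched IDH1 knockdown line; potency means the concentration at half of the fitted maximal effect; 0% = DMSO-treated cells and -100% = media-only wells without cells; nearly all actives have a fitted effect of over 55% in size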
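Luminescent CellTiter-Glo readout after 48 hours of compound exposure at 37 degrees C defined viability of HT-1080-NT cells. Activity was normalized to DMSO wells and cell-free media wells; concentration-response curves were fitted and assigned curve classes.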
DT40 TDP1 CPT – DT40-hTDP1 cell growth loss with CPT. chicken DT40 Tdp1-/-;hTDP1 cells + 20 nM CPT, ATP luminescence, 48 h. Potency, µM (titrated, usually from 46.2 µM), without a hit: top-dose activity change, negative = growth inhibition, hits mostly inhibitors. actives 12% (n = 420,000). AID 686979; further: potency means the concentration at half of the fitted maximal effect; nearly all actives have a fitted effect of over 55% in size
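Chicken DT40 Tdp1-/- cells complemented with human TDP1, 400 cells/well, exposed to compounds plus 20 nM camptothecin for at least 48 h at 37 C; viability read as ATP content by CellTiter-Glo luminescence.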
HT1080 IDH1KD tx – kills HT-1080 cells with IDH1 knockdown. HT-1080 IDH1 knockdown viability, ATP luminescence, 48 h. Potency, µM (titrated, usually from 46.1 µM), inactives show at the highest dose activity, negative = toxicity, actives largely listed as cytotoxic. actives 2% (n = 360,000). AID 686971;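 further: potency means the concentration at half of the fitted maximal effect; 0% = DMSO wells and -100% = cell-free medium wells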
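Using the IDH1-knockdown HT-1080 line run in the same batch and compound series as the NT line, viability after 48 h at 37 °C was determined by CellTiter-Glo luminescence and expressed as % activity.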
DT40 TDP1 no CPT – qHTS for Inhibitors of human tyrosyl-DNA phosphodiesterase 1 (TDP1): qHTS in cells in absence of CPT; DT40 Tdp1-/- hTDP1 cells, no CPT, ATP luminescence, 48 h; Potency, µM (highest dose often 46.2 µM), for the others: top-dose activity change, negative = growth inhibition, most hits filed as inhibitors; actives 15% (n = 420,000); further: potency means the concentration at half of the fitted maximal effect; nearly all actives have a fitted effect of over 55% in size
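Seeded 400 DT40-hTDP1 cells/well (vehicle DMSO, no 20 nM CPT); pinned compounds; ≥48 hr at 37 °C; CellTiter-Glo luminescence as viability measure.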
IL-1B inflam inh – inhibitors of inflammasome signaling (IL-1 beta secretion). THP-1 LPS/ATP IL-1B secretion, AlphaLISA, 16 h; stronger effect = lower value. activity change, % at 57.5 µM. actives 4.7% (n = 360,000); in the data active means activity change below about -50%; inconclusive means mostly about -30% to -49%
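THP-1 cells pretreated 1 hr with compounds (up to 57.5 uM final), then stimulated with LPS (250 ng/mL final) plus ATP (1.25 mM final); secreted IL-1B measured by AlphaLISA after 16 hr, decreased signal indicating inhibition.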
Numbers without * were called inactive; ? = inconclusive; . = no result given; [ ] = dose if it differs, or a comment. Unless noted, the call rests on the fitted dose curve; in most records, active means well fitted curve in the direction sought with a large enough effect; inconclusive means small, poorly fitted or top-dose-only effect, or another doubt; inactive means no such curve, though single readings can be large; an effect the other way counts as inactive or inconclusive. Unless noted, on the % scale 0 is the no-effect control and ±100 the full control effect.

SMILES	ALOX12 inh	HT1080-NT tox	DT40 TDP1 CPT	HT1080 IDH1KD tx	DT40 TDP1 no CPT	IL-1B inflam inh
Cc1nnc2n1CCC(NC(=O)CCCc1nc3ccccc3s1)CC2 (stereo not drawn)	30%	.	.	.	.	.
Cc1cccc(C(=O)NN(C)c2nc(-c3ccccc3)nnc2C(F)(F)F)c1	-14%	3%	21µM*	1%	2.6µM*	5
COc1ccccc1N1CCN(C(=O)CCc2ccc(S(=O)(=O)NC(C)C)cc2)CC1	4%	5%	?	-2%	18µM*	27
CC(=O)Nc1ccc(S(=O)(=O)Nc2ccc3c(c2)OCCO3)cc1Cl	59%	-5%	?	?	7.3µM*	17
C[C@H]1CN([C@@H](C)CO)C(=O)Cc2cc(NC(=O)Nc3ccccc3)ccc2O[C@H]1CN(C)Cc1ccccc1	?	-24%	21µM*	?	21µM*	-72*
COCCOc1ccc2c(n1)CCN(C(=O)Nc1ccc(C)c(C)c1)C2	-10%	.	.	.	.	.
Cc1ccc2cc(/C=C/C(=O)NC3CCCC3)oc2c1	-32%	.	.	.	.	.
COc1ccccc1/C=C/C=N/NC(=O)c1cccs1	204%	-15%	21µM*	-23%	6.5µM*	-15
COc1ccc(CCNC(=O)c2cc3c(-c4ccc(OC)c(OC)c4)nn(C)c3s2)cc1OC	-14%	.	2.6µM*	.	2.9µM*	.
N#Cc1ccc(S(=O)(=O)N2CCN(c3nc(-c4cccs4)nc4ccccc34)CC2)cc1	5%	.	?	.	?	.
CCc1cc(C(=O)NNC(=O)CCl)sc1C	23%	-25%	15µM*	-12%	?	-28
O=C(NNC(=S)NC(=O)c1ccccc1[N+](=O)[O-])c1ccccc1[N+](=O)[O-]	-17%[57.4 µM]	2%	-2%	4%	-4%	-18
O=C(Cn1cc(/C=C2\NC(=O)N(Cc3ccccc3)C2=O)c2ccccc21)N1CCOCC1	-12%	.	.	.	.	.
CC(C)NC(=O)C1(C)CCN1C(=O)C1(c2ccccc2)CCCC1 (stereo not drawn)	8%	-3%	?	2%	?	52
Cc1cnc(C(=O)Nc2ccc(N3CCN(C(=O)OC(C)(C)C)CC3)cc2)cn1	0%	?	4.6µM*	?	2.3µM*	50
CC(C)(CO)NCc1cc(=O)oc2cc3c(cc12)CCC3	27%	.	.	.	.	.
O=C(c1ccc(F)cc1Cl)N1CCC2(CC1)NC(=O)N(c1ccccc1Cl)N2	1.4µM*	.	.	.	.	.
Oc1ccc(Br)cc1CNc1cccc2cccnc12	24%	?	?	?	26µM*	-10
O=C1/C(=C/c2ccncc2)SC(=S)N1Nc1ccccc1	-33%	?	?	5.8µM*	?	.
NC(=S)N/N=C1\CCSc2ccc(Cl)cc21	0%	-11%	21µM*	-7%	18µM*	-2
Nc1[nH]c(C(=O)c2ccccc2)c(-c2ccccc2Br)c1C(=O)NCc1ccc(-c2ccccc2)cc1	-4%	15%	23µM*	3%	12µM*	-23
C=C1CCN([C@@H](CC(C)C)C(=O)NCCC(C)C)S(=O)(=O)c2ccccc21	-8%	-2%	?	-6%	23µM*	21
O=C(CN1CCN(c2nc(-c3ccc(Cl)cc3)cs2)CC1)NCc1ccco1	-18%	-21%	?	-2%	?	-8
CC(=O)c1ccc(NC(=O)O[C@@H]2CO[C@H]3[C@@H]2OC[C@@H]3NC(=O)Nc2ccccc2)cc1	6%[176 µM]	.	.	.	.	.
